# Experimental data from PubChem BioAssay AID651597 (National Center for Advancing Translational Sciences (NCATS), 2012).
# Several values for one entry are separate records, joined by “and”; a condition that tells them apart may be missing. Equal entries are not always repeated. In all, about 1,100 compounds went through this assay and about 390 (35%) were called active. About 30% were inconclusive and are not listed. The list shows a part of the results. Unmarked numbers belong to inactive results. The call rests on the fitted dose curve; in most records, active means well fitted inhibition curve with a large enough effect; inconclusive means small, poorly fitted or top-dose-only effect; inactive means flat fitted curve, though single readings scatter.
# Target: Luciferin 4-monooxygenase (Photinus pyralis) (UniProt P08659)
# Assay: qHTS of Nrf2 Activators: Hit Validation in Secondary FLuc Assay; further: nearly all actives have a fitted effect of over 65% in size
# Conditions: firefly luciferase inhibition counter-screen, luminescence; series mostly up to 57.5 µM; activity, negative = inhibition: at the top concentration
# Text: Many diseases have some form of oxidative stress injury and ties to inflammation, causing a host of problems for the patient. The antioxidant response element (ARE) plays an important role in alleviating the harmful effects of oxidative stress. The antioxidant response element (ARE) is a transcriptional regulatory element involved in the activation of genes coding for a number of antioxidant proteins and detoxifying enzymes. These enzymes work in concert to protect tissues from oxidative insults and chemical toxicities in human hepatocytes and immune cells. The protective effects of ARE activation are primarily triggered through Nrf2 (NF-E2-related factor) binding to and activating AREs. It is known that Nrf2 controls the production of over 250 antioxidant and detoxification proteins (Hu et al., 2006), thereby protecting tissues by increasing cellular antioxidant content and suppressing inflammatory signaling pathways. The transcription factor Nrf2 is a central link between oxidative chemicals, such as phenolic antioxidants and electrophilic compounds, and the activation of ARE. Nrf2 levels are constitutively low as a consequence of its interaction with Keap1, which targets its degradation (Zipper and Mulcahy, 2002). Electrophiles react with key cysteine residues in Keap1, releasing Nrf2 and allowing its translocation to the nucleus. Once within the nucleus, Nrf2 complexes with coactivators such as p300, and binds to the AREs to induce gene transcription of cytoprotective enzymes, resulting in the prevention of toxicity. Activation of Nrf2 protects tissues by increasing cellular antioxidant content and suppressing inflammatory signaling pathways. Identifying novel and potent Nrf2 activators by using the AREc32 cell line to detect ARE activation by small molecules will lead to the identification and development of probes to study protective pathways in multiple tissues. These specific probes are essential to study the ARE pathway, and eventually to determine whether this pathway does activate genes that could protect against a host of diseases, including cardiovascular diseases, obesity, diabetes, Alzheimer's, and Parkinson's disease.
# This project's aim is to identify novel and potent Nrf2 activators by using the AREc32 cell line to detect ARE activation by small molecules, which will lead to the identification and development of probes to study the ARE pathway. In this counter assay, we aim to identify false positive as identified from this primary assay using an FLuc assay with an inhibiting read-out.
# NIH Chemical Genomics Center [NCGC]
# NIH Molecular Libraries Probe Centers Network [MLPCN]
# Assay Submitter (PI): Curtis Klaassen, University of Kansas Medical Center
# Assess whether an activator in the primary assay potentially causes such activation by inhibitor-induced stabilization of the firefly luciferase reporter enzyme by determining whether it inhibits firefly luciferase in the presence of Km concentrations of its substrates (ATP and D-luciferin).
# On the % scale 0 is the no-effect control and ±100 the full control effect; potency means the concentration at half of the fitted maximal effect.
Structure (SMILES),Potency,"activity, negative = inhibition"
Cc1cc(C)c2oc(-c3ccc(C)c(NC(=O)/C=C/c4ccco4)c3)nc2c1,2.39 µM (active),–
COc1ccccc1NC(=O)/C(C#N)=C/C=C/c1ccco1,–,-4.16%
O=C(Nc1ccccc1[N+](=O)[O-])C1COc2ccccc2O1 (stereo not drawn),3.01 µM (active),–
Oc1ccc(NCc2cccc(OCc3ccc(F)cc3)c2)cc1,3.38 µM (active),–
Cc1cccc(C)c1NC(=S)NC(=O)c1cccc(Cl)c1,–,-4.09%
Cc1ccc(S(=O)(=O)c2nc(S(C)(=O)=O)sc2N2CCOCC2)cc1,–,7.7%
Cn1c(NC(=O)/C=C/c2ccccc2)cc(=O)n(C)c1=O,8.49 µM (active),–
N#C/C(=C(/O)c1ccco1)c1nc2ccccc2s1,2.39 µM (active) and 2.69 µM (active),–
CSc1nnc(-c2ccco2)c(-c2ccco2)n1,4.78 µM (active),–
Nc1ccccc1N1C(=O)c2cccc3cccc(c23)C1=O,–,-18.6%
Cn1c(CC2C(=O)Nc3ccc(Br)cc32)nc2ccccc2c1=O (stereo not drawn),–,-7.26%
Cc1nc([N+](=O)[O-])c(Br)n1Cc1ccccc1,–,2.06%
O=c1cc(/C=C/c2ccccc2)oc2ccccc12,2.13 µM (active),–
N#Cc1nc(-c2ccco2)oc1N1CCCC1,–,6.93%
COc1cc(OC)cc(C(=O)O/N=C(\N)c2cccc(C)c2)c1,9.53 µM (active),–
Cc1cccc(NC(=O)C2CC(=O)N/C(=N/N=C/c3ccco3)S2)c1 (stereo not drawn),–,-25.3%
CC(C)(C)/C(O)=C/c1nc2cc(Cl)ccc2oc1=O,–,3.24%
COc1cccc(/C=C2/CCC(CN(C)C)C2=O)c1 (stereo not drawn),1.51 µM (active),–
CCCS(=O)(=O)c1nc(S(=O)(=O)c2ccc(C)cc2)c(N2CC(C)OC(C)C2)s1 (stereo not drawn),–,-1.58%
O=C(Nc1ccccc1C(=O)N/N=C/c1ccco1)c1ccc(F)cc1,4.78 µM (active),–
CC(C)=NNc1cnnc2ccc([N+](=O)[O-])cc12,10.7 µM (active),–
COCCn1c(C(F)(F)F)ccc(NC(=O)c2ccccc2)c1=O,4.78 µM (active),–
COc1ccc(Cl)cc1NC(=O)c1ccco1,–,0.501%

Structure (SMILES),Potency,"activity, negative = inhibition"
COn1c(=O)c(-c2cccc(Br)c2)[n+]([O-])c2ccccc21,–,1.19%
Cc1cc(SCC(=O)N/N=C/c2ccco2)nc2ccccc12,–,-26.3%
COc1cc2c(cc1NC(=O)c1ccco1)CCCC2,7.57 µM (active),–
CCN(CC)CCNC(=O)C(Cl)=C1C(Cl)=C(Cl)C(Cl)=C1Cl,–,-0.406%
COc1cc(/C=N/Nc2ccccn2)cc(OC)c1O,2.13 µM (active),–
Cc1ccc2nc(N(CCN(C)C)C(=O)/C=C/c3cccs3)sc2c1,–,-22.7%
Cc1ccc(-c2nc(NCc3ccco3)c3ccccc3n2)cc1,10.7 µM (active),–
CSc1nc(Oc2ccc(Cl)cc2)c2sccc2n1,–,3.01%
Cc1ccccc1C(=O)Nc1nc2c(C)csc2c(=O)s1,–,-24%
O=C(Nc1ccccc1)Nc1cccc2nsnc12,2.69 µM (active),–
Cc1ccc(C(=O)OCc2c(C)noc2C)cc1NC(=O)c1ccco1,–,1.47%
COc1ccccc1NC(=O)/C=C\c1ccco1,10.7 µM (active),–
N#Cc1nc(-c2ccc(F)cc2)oc1NCc1ccco1,–,-27.6%
O=c1oc2ccccc2cc1-c1csc(Nc2ccc(O)cc2)n1,1.35 µM (active),–
O=C(Nc1ccccn1)c1csc2c1CCCC2,3.01 µM (active),–
Cn1c(=O)n(CCc2ccccc2)c(=O)c2c1nc1n2CCN1Cc1ccco1,–,-19.5%
O=C1C2C(C(=O)N1/N=C/c1ccc([N+](=O)[O-])o1)C1C=CC2C12CC2 (stereo not drawn),–,-17.2%
O=C(/C=C/c1ccco1)Nc1ccc(Cl)c(-c2nc3cc(Cl)ccc3o2)c1,10.7 µM (active),–
Oc1ccc(Cl)cc1-c1cc(-c2ccco2)[nH]n1,13.5 µM (active),–
O=C(Nc1cc(-c2nc3cc(Cl)ccc3o2)ccc1Cl)c1ccco1,6.01 µM (active),–
CCn1c(=O)oc2cc(NC(=O)CCl)ccc21,–,1.74%
Cc1ccc(C)c(NC(=O)COC(=O)c2cc(=O)c3ccccc3o2)c1,–,-12%
O=C(N/N=C\c1ccco1)Nc1cccc(Cl)c1,8.49 µM (active),–

Structure (SMILES),Potency,"activity, negative = inhibition"
Cc1cc(Br)cn2c(Cc3ccccc3)c(-c3ccco3)nc12,9.53 µM (active),–
Cn1nnnc1Sc1ncnc2scc(-c3cccc4ccccc34)c12,–,-25.5%
CC(=O)Cn1nnc2sc(-c3ccccc3)cc2c1=O,6.01 µM (active) and 5.36 µM (active),–
CCOC(=O)CCn1c(=O)c2cccn2c2cccnc21,–,-1.77%
CCOc1ccsc1C(=O)NNC(=O)c1ccco1,–,4.68%
O=C(CN1CCN(Cc2ccccc2Cl)CC1)N/N=C/C=C/c1ccco1,–,0.724%
O=C(Nc1cccc(/C=C/c2ccccn2)c1)c1ccc(-n2cncn2)cc1,2.13 µM (active),–
COc1cc(/C=N/Nc2nc3ccccc3s2)ccc1OC(=O)c1ccccc1F,5.36 µM (active),–
Cc1nn(-c2cccc(C(F)(F)F)c2)c(=O)c2ccccc12,–,-29.2%
O=C(N/N=C/c1ccco1)Nc1ccccc1,10.7 µM (active),–
COc1ccc(NC(=O)c2ccc([N+](=O)[O-])s2)c([N+](=O)[O-])c1,–,2.08%
O=C(NN=Cc1cccc([N+](=O)[O-])c1)c1cccc2ccccc12,–,-21%
COc1ccc(C2NC(=S)NC3=C2CCCC3=C2SCCS2)cc1 (stereo not drawn),–,-29.4%
CCN=c1scc(C)n1/N=C/c1ccsc1,6.75 µM (active),–
O=[N+]([O-])c1ccc(/C=C/c2ccc3cccc([N+](=O)[O-])c3n2)cc1,–,-23.3%
CCOc1ncccc1-c1nc(-c2cccs2)no1,15.1 µM (active),–
CN1CCN(CCCNC(=O)c2cc3c(=O)n(C)c4ccccc4c3s2)CC1,–,-18.5%
Fc1ccccc1-c1nc(-c2ccc(Cl)cc2)no1,0.478 µM (active),–
CCn1c(=N)n(CC(=O)c2ccco2)c2ccccc21,–,5.63%
COc1ccccc1NC(=O)c1nc(S(=O)(=O)Cc2ccccc2)ncc1Cl,2.69 µM (active),–
O=C(CSc1nnc2c(n1)[nH]c1ccccc12)NCc1ccco1,19 µM (active),–
COC(=O)c1ccc2nc(-c3cccc(Br)c3)c(CC3CCCCC3)n2c1,–,-30%
